Our source for the activation factor and activity change, negative = activation values is PubChem BioAssay AID434970 (Sanford-Burnham Center for Chemical Genomics, 2010).

Screen size: about 11,000 compounds; about 310 (2.8%) were called active. No stated cut-off is given here; in the data, active means activity change below about -85%; inactive means the rest. This excerpt belongs to a sample that is enriched for actives.

The subject of this assay is intestinal alkaline phosphatase [Mus musculus]. The assay can be described thus: mouse intestinal phosphatase enzyme activation – biochemical, luminescence, single concentration, confirmation (AID 434970). The settings on record: purified mouse IAP, CDP-Star luminescence, 30 min, at 10 µM; activation factor: measured here: IAP activation factor, stronger effect = higher value; activity change, negative = activation: stronger effect = lower value.
With `COc1ccc(NC(=O)NC23CC4(C)CC(C)(CC(C)(C4)C2)C3)cc1OC`, the activation factor was found to be 1.65 and the activity change, negative = activation is -64.8% (inactive).

Regarding `Cc1noc(C)c1S(=O)(=O)N(C)C[C@H]1Oc2ccc(NC(=O)NC3CCCCC3)cc2C(=O)N([C@H](C)CO)C[C@@H]1C`, the activation factor is 1.82 and the activity change, negative = activation is -81.5% (inactive).

For the compound `CCOC(=O)c1cccc(NC(=O)CCS(=O)(=O)c2cccs2)c1`, the activation factor is 1.01 and the activity change, negative = activation was -0.85% (inactive).

As for `Cn1c(C(=O)NCc2ccccc2)cc2oc3ccccc3c21`, the activation factor was 1.14 and the activity change, negative = activation was -14.4% (inactive).

Regarding `COc1cccc(NC(=O)COC(=O)c2cc(S(=O)(=O)N3CCOCC3)ccc2C)c1`, the activation factor is 0.964 and the activity change, negative = activation is 3.65% (inactive).

Take `CCOC(=O)c1cccc(NC(=O)Nc2cc(OC)ccc2OC)c1`: the activation factor is 1.69 and the activity change, negative = activation was -68.8% (inactive).

`Cc1ccc(CNC(=O)COC(=O)c2c(C)noc2C)cc1`: the activation factor amounted to 0.891 and the activity change, negative = activation is 10.9% (inactive).

Regarding `COc1ccc(C2CC(c3ccccc3F)=NN2c2ccc(S(N)(=O)=O)cc2)cc1` (stereo not given), the activation factor was 2.13 and the activity change, negative = activation was -113% (active).

For the compound `O=C(NC1CCCCC1)N1CCN(c2ccccc2)CC1`, the activation factor was 0.931 and the activity change, negative = activation was 6.95% (inactive).

In the case of `O=C1NC2(CCCCC2)C(=O)N1c1ccccc1`, the activation factor turned out to be 1.08 and the activity change, negative = activation was -7.85% (inactive).

As to `CC1(C)N=C(N)NC(Nc2ccccc2)=N1`, the activation factor came to 1.04 and the activity change, negative = activation was -4% (inactive).

Take `CC[C@]12c3[nH]c4cc(-c5ccco5)ccc4c3CCN1C(=O)[C@@H](CC(=O)NCC13CC4CC(CC(C4)C1)C3)C[C@@H]2C(=O)N1CCN(C(=O)C2CC2)CC1`: the activation factor is 0.989 and the activity change, negative = activation was 1.05% (inactive).

`CC[C@]1(C(=O)OC)[C@H]2C(=O)N(C)C(=O)[C@H]2[C@H]2CN=C(SCc3ccc(C#N)cc3)N21`: the activation factor was determined as 1.07 and the activity change, negative = activation is -6.55% (inactive).

In the case of `CNC(=O)CCC(=O)Nc1ccc(C(=O)OC)cc1`, the activation factor is 0.98 and the activity change, negative = activation was 2.05% (inactive).

For the compound `CCOC(=O)c1ccc(NC(=O)C2CCN(S(=O)(=O)CC)CC2)cc1`, the activation factor was found to be 0.952 and the activity change, negative = activation was 4.8% (inactive).

Regarding `Cc1c(Cl)cccc1NC(=S)NCCC(c1ccccc1)c1ccccc1`, the activation factor was found to be 4.75 and the activity change, negative = activation was -375% (active).

Take `Cc1cc(C)cc(NC(=O)Cn2c(-c3ccccc3Cl)nc3ccccc32)c1`: the activation factor was 2.48 and the activity change, negative = activation is -148% (active).

Take `CCC(C(=O)NCCC(C)C)n1ccc2cc(S(=O)(=O)N3CCCCC3)ccc21` (stereo not given): the activation factor was 2.59 and the activity change, negative = activation is -159% (active).

Turning to `CCN(CC)CCNC(=O)C1c2ccccc2C(=O)N(CCOC)C1c1ccc(F)cc1` (stereo not given), the activation factor was 0.972 and the activity change, negative = activation was 2.85% (inactive).

Take `C=CCn1c(C)cc(C(=O)COC(=O)COc2ccccc2C#N)c1C`: the activation factor stood at 0.919 and the activity change, negative = activation was 8.05% (inactive).

For `COC(=O)c1sccc1NC(=O)C1CC=CCC1C(=O)O` (stereo not given), the activation factor came to 0.998 and the activity change, negative = activation is 0.15% (inactive).

As to `O=C(CC1CCCC1)Nc1nnc(C2CC2)s1`, the activation factor was found to be 0.933 and the activity change, negative = activation was 6.65% (inactive).

Regarding `CCOc1ccccc1C1N(c2ccc(F)cc2)C(=O)C2CCCN21` (stereo not given), the activation factor came out at 0.988 and the activity change, negative = activation is 1.2% (inactive).

`CC(NC(=O)C1CCC1)c1ccccc1` (stereo not given): the activation factor stood at 1.12 and the activity change, negative = activation is -11.9% (inactive).

Regarding `CCc1ccc(NC(=O)Nc2cccc(OC)c2)cc1`, the activation factor is 1.62 and the activity change, negative = activation is -62.5% (inactive).

Consider `Cc1c(CN2CCC(C(=O)Nc3cccc(-c4cccc(Cl)c4)c3)CC2)cnn1C`, for which the activation factor amounted to 4.12 and the activity change, negative = activation was -312% (active).

For the compound `CC(C)N(C(=O)[C@H]1C[C@H](CC(=O)NCCc2ccccn2)C(=O)N2CCc3c([nH]c4cc(-c5ccco5)ccc34)[C@]12C)C(C)C`, the activation factor came out at 1.14 and the activity change, negative = activation was -14.4% (inactive).

`O=C(NCCc1ccccc1)c1cc(-c2ccccc2)c(N2CCOCC2)s1`: the activation factor is 1.46 and the activity change, negative = activation is -45.9% (inactive).

On to `CCc1ccccc1NC1=NCC(=O)N1Cc1ccccc1`, for which the activation factor was determined as 1 and the activity change, negative = activation is -0.1% (inactive).

As to `Cc1ccccc1N(CC(=O)N1CCN(c2ccccc2)CC1)S(C)(=O)=O`, the activation factor was 0.932 and the activity change, negative = activation was 6.8% (inactive).

As for `CCOC(=O)c1cnc(SCc2cccc(C)c2)nc1N`, the activation factor turned out to be 1.08 and the activity change, negative = activation was -7.85% (inactive).

Consider `COc1ccc(C2CC(c3cccc(C(F)(F)F)c3)=NN2c2ccc(S(N)(=O)=O)cc2)cc1` (stereo not given), for which the activation factor came to 1.51 and the activity change, negative = activation is -50.8% (inactive).

As for `CCOC(=O)CNC(=O)Nc1cccc(Cl)c1C`, the activation factor was determined as 1.04 and the activity change, negative = activation was -4.45% (inactive).

With `Cc1cccc(CCNC(=O)CCc2c(C)nc3ncnn3c2C)c1`, the activation factor is 0.906 and the activity change, negative = activation is 9.35% (inactive).

With `COc1ccc(OC)c(N)c1`, the activation factor was 0.877 and the activity change, negative = activation was 12.3% (inactive).

`C#CCOCCOCCOCCNc1nc(N2CCN(C(=O)CCCCCCCCCCNC(=O)Cn3cc(C[C@@H](C)O)nn3)CC2)nc(N2CCN(C(=O)CCCCCCCCCCNC(=O)[C@H](CCCN=C(N)N)n3cc(C[C@@H](C)CC)nn3)CC2)n1`: the activation factor turned out to be 5.68 and the activity change, negative = activation is -468% (active).

As to `C=C(C)Cn1c(=O)c2c(nc3n2CCN3c2cccc(Cl)c2C)n(C)c1=O`, the activation factor was found to be 0.924 and the activity change, negative = activation is 7.6% (inactive).

As to `O=C(NN1C(=O)CSC1=S)C(=O)NN1C(=O)CSC1=S`, the activation factor was 0.0825 and the activity change, negative = activation is 91.8% (inactive).

Regarding `O=C(Cn1cnc2c(NCc3ccccc3)ncnc21)NCc1ccccc1`, the activation factor was 0.932 and the activity change, negative = activation is 6.8% (inactive).

For the compound `O=C(CCCc1ccccc1)Nc1ccnn1C1CCN(Cc2ccc(Cl)cc2)CC1`, the activation factor worked out at 2.18 and the activity change, negative = activation is -118% (active).
